This is an account of results in PubChem BioAssay (EPA / NIEHS).

In general, AC50 refers to the concentration at which the activity in the assay is half-maximal.

Holding throughout (settings): mRNA level, 48 h; actives raise or lower the signal
Read-out in experiment [1]: Tumor necrosis factor receptor superfamily member 6 (Homo sapiens) (UniProt P25445)
The experiment in a line: LTEA_HepaRG_FAS: Life Technologies and Expression Analysis (LTEA) Assay for Fas cell surface death receptor (FAS) using HepaRG (AID 2283447). The method in brief: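 FAS transcript level was measured by TaqMan qRT-PCR against three housekeeping genes after 48 h chemical exposure. Cells were HepaRG, 0.5% DMSO vehicle, with a top concentration of 100 uM and half-log dilutions over eight points, in duplicate.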

Read-out in experiment [2]: Cyclin Dependent Kinase Inhibitor 1A (CDKN1A), CDKN1A (gene 1026)
The experiment in a line: LTEA_HepaRG_CDKN1A: Life Technologies and Expression Analysis (LTEA) Assay for Cyclin Dependent Kinase Inhibitor 1A (CDKN1A) using HepaRG (AID 2283450). The method in brief: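 Differentiated HepaRG cells in serum-free induction medium, exposed 48 h in duplicate to eight half-log concentrations up to 100 uM in 0.5% DMSO. mRNA measured by TaqMan qRT-PCR, normalized to ACTB, GAPDH, POLR2A; bidirectional fit versus DMSO.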

Read-out in experiment [3]: Cyclin D1 (CCND1), CCND1 (gene 595)
The experiment in a line: LTEA_HepaRG_CCND1: Life Technologies and Expression Analysis (LTEA) Assay for Cyclin D1 (CCND1) using HepaRG (AID 2283451). The method in brief:
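Differentiated HepaRG cells exposed 48 h in serum-free induction medium to eight half-log concentrations from 100 uM top, 0.5% DMSO, duplicates. CCND1 mRNA measured by Fluidigm TaqMan qRT-PCR, normalised to ACTB, GAPDH, POLR2A; bidirectional fit.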

Read-out in experiment [4]: catalase (CAT), CAT (gene 847)
The experiment in a line: LTEA_HepaRG_CAT: Life Technologies and Expression Analysis (LTEA) Assay for catalase (CAT) using HepaRG (AID 2283452). The method, boiled down:
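Expression of CAT was quantified by TaqMan qRT-PCR with ACTB/GAPDH/POLR2A normalization after 48 h chemical exposure of HepaRG. Eight-point half-log series, top 100 uM, in 0.5% DMSO; gain or loss fitted against vehicle.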

Read-out in experiment [5]: flavin-containing dimethylaniline monooxygenases 3 (FMO3), FMO3 (gene 2328)
The experiment in a line: LTEA_HepaRG_FMO3: Life Technologies and Expression Analysis (LTEA) Assay for flavin-containing dimethylaniline monooxygenases 3 (FMO3) using HepaRG (AID 2283453). The method in brief:
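HepaRG, 48 h exposure, 8-pt half-log series from 100 uM, 0.5% DMSO vehicle, duplicates; FMO3 transcript by Fluidigm TaqMan qRT-PCR, housekeeping-normalized; gain/loss fit vs DMSO.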

Read-out in experiment [6]: Cytochrome P450 (CYP1A1), CYP1A1 (gene 1543)
The experiment in a line: LTEA_HepaRG_CYP1A1: Life Technologies and Expression Analysis (LTEA) Assay for Cytochrome P450 (CYP1A1) using HepaRG (AID 2283454). The method in brief:
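Differentiated human HepaRG cells, after 48 h plating, exposed in duplicate for 48 h in serum-free induction medium to 8 half-log concentrations up to 100 uM in 0.5% DMSO. CYP1A1 mRNA by qRT-PCR, normalized to ACTB/GAPDH/POLR2A; bidirectional fit versus DMSO.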

Read-out in experiment [7]: CFLAR gene, CFLAR (gene 8837)
The experiment in a line: LTEA_HepaRG_CFLAR: Life Technologies and Expression Analysis (LTEA) Assay for CFLAR gene using HepaRG (AID 2283455). The method, boiled down:
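HepaRG, 48 h exposure, 8-pt conc-response (100 uM top, half-log), 0.5% DMSO vehicle, duplicates. CFLAR expression by qRT-PCR; ACTB/GAPDH/POLR2A normalization; gain or loss fit vs DMSO baseline.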

Read-out in experiment [8]: Forkhead box O1 (FOXO1), FOXO1 (gene 2308)
The experiment in a line: LTEA_HepaRG_FOXO1: Life Technologies and Expression Analysis (LTEA) Assay for Forkhead box O1 (FOXO1) using HepaRG (AID 2283456). The method, boiled down: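 Readout is FOXO1 transcript level by multiplexed qRT-PCR against three housekeeping genes, curve-fitted in both directions relative to 0.5% DMSO vehicle. Human HepaRG cultures received chemicals for 48 h, up to 100 uM in half-log steps.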

Read-out in experiment [9]: growth arrest and DNA damage 45 (GADD45A), GADD45A (gene 1647)
The experiment in a line: LTEA_HepaRG_GADD45A: Life Technologies and Expression Analysis (LTEA) Assay for growth arrest and DNA damage 45 (GADD45A) using HepaRG (AID 2283458). The method, boiled down: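 Differentiated HepaRG cells were exposed in duplicate for 48 h in serum-free induction medium to 8-point half-log concentrations up to 100 uM in 0.5% DMSO. GADD45A mRNA was measured by TaqMan qRT-PCR, normalized to ACTB, GAPDH and POLR2A, with bidirectional fitting versus DMSO.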

Read-out in experiment [10]: Forkhead box O3 (FOXO3), FOXO3 (gene 2309)
The experiment in a line: LTEA_HepaRG_FOXO3: Life Technologies and Expression Analysis (LTEA) Assay for Forkhead box O3 (FOXO3) using HepaRG (AID 2283459). The method in brief:
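HepaRG, 48 h post-dose; 8 conc., half-log from 100 uM, 0.5% DMSO, duplicates; serum-free induction medium. Readout: FOXO3 mRNA, TaqMan qRT-PCR, housekeeping-normalized. Bidirectional curve fit vs DMSO baseline.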

Read-out in experiment [11]: ABC Transporter (ABCB1), ABCB1 (gene 5243)
The experiment in a line: LTEA_HepaRG_ABCB1: Life Technologies and Expression Analysis (LTEA) Assay for ABC Transporter (ABCB1) using HepaRG (AID 2283460). The method, boiled down: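 Expression of ABCB1 was quantified by qRT-PCR against three housekeeping genes after human HepaRG cultures received test chemicals for 48 hours. Concentrations spanned eight half-log steps topping at 100 uM in 0.5% DMSO; gain or loss of signal was fitted relative to vehicle.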

Read-out in experiment [12]: growth arrest and DNA damage 45 (GADD45B), GADD45B (gene 4616)
The experiment in a line: LTEA_HepaRG_GADD45B: Life Technologies and Expression Analysis (LTEA) Assay for growth arrest and DNA damage 45 (GADD45B) using HepaRG (AID 2283461). The method in brief: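 Differentiated human HepaRG cells in serum-free induction medium exposed 48 h in duplicate to eight concentrations, top 100 uM, half-log steps, 0.5% DMSO. GADD45B mRNA by TaqMan qRT-PCR, normalized to ACTB, GAPDH, POLR2A; bidirectional fit versus DMSO.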

Read-out in experiment [13]: ABC Transporter (ABCC3), ABCC3 (gene 8714)
The experiment in a line: LTEA_HepaRG_ABCC3: Life Technologies and Expression Analysis (LTEA) Assay for ABC Transporter (ABCC3) using HepaRG (AID 2283462). The method, boiled down:
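Differentiated human HepaRG cells exposed 48 h in serum-free induction medium, 0.5% DMSO vehicle, 8-point half-log series to 100 uM in duplicate. ABCC3 mRNA by qRT-PCR, normalised to ACTB, GAPDH, POLR2A; bidirectional fit vs DMSO.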

Read-out in experiment [14]: Cyclin D2 (CCND2), CCND2 (gene 894)
The experiment in a line: LTEA_HepaRG_CCND2: Life Technologies and Expression Analysis (LTEA) Assay for Cyclin D2 (CCND2) using HepaRG (AID 2283449). The method in brief:
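Read-out is CCND2 mRNA level measured by qRT-PCR in human HepaRG liver cells and normalised to three housekeeping genes. Chemicals were applied for 48 h at up to 100 uM, with gain or loss fitted relative to 0.5% DMSO.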

Read-out in experiment [15]: Fatty acid synthase (Homo sapiens) (UniProt P49327)
The experiment in a line: LTEA_HepaRG_FASN: Life Technologies and Expression Analysis (LTEA) Assay for Fatty Acid Synthase (FASN) using HepaRG (AID 2283448). The method, boiled down: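 Differentiated human HepaRG cells were exposed for 48 h in serum-free induction medium to eight half-log concentrations up to 100 uM in 0.5% DMSO, in duplicate. FASN mRNA was quantified by TaqMan qRT-PCR, normalized to ACTB/GAPDH/POLR2A, and fitted bidirectionally against DMSO.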

Activity calls are given as the source filed them. Rule for the calls: active = hit-call score of the fitted dose curve at least 0.9, where 1 is the maximum; inactive = score below 0.9.

Chain of Fatty acid synthase (Homo sapiens) (P49327 whole entry, looked up): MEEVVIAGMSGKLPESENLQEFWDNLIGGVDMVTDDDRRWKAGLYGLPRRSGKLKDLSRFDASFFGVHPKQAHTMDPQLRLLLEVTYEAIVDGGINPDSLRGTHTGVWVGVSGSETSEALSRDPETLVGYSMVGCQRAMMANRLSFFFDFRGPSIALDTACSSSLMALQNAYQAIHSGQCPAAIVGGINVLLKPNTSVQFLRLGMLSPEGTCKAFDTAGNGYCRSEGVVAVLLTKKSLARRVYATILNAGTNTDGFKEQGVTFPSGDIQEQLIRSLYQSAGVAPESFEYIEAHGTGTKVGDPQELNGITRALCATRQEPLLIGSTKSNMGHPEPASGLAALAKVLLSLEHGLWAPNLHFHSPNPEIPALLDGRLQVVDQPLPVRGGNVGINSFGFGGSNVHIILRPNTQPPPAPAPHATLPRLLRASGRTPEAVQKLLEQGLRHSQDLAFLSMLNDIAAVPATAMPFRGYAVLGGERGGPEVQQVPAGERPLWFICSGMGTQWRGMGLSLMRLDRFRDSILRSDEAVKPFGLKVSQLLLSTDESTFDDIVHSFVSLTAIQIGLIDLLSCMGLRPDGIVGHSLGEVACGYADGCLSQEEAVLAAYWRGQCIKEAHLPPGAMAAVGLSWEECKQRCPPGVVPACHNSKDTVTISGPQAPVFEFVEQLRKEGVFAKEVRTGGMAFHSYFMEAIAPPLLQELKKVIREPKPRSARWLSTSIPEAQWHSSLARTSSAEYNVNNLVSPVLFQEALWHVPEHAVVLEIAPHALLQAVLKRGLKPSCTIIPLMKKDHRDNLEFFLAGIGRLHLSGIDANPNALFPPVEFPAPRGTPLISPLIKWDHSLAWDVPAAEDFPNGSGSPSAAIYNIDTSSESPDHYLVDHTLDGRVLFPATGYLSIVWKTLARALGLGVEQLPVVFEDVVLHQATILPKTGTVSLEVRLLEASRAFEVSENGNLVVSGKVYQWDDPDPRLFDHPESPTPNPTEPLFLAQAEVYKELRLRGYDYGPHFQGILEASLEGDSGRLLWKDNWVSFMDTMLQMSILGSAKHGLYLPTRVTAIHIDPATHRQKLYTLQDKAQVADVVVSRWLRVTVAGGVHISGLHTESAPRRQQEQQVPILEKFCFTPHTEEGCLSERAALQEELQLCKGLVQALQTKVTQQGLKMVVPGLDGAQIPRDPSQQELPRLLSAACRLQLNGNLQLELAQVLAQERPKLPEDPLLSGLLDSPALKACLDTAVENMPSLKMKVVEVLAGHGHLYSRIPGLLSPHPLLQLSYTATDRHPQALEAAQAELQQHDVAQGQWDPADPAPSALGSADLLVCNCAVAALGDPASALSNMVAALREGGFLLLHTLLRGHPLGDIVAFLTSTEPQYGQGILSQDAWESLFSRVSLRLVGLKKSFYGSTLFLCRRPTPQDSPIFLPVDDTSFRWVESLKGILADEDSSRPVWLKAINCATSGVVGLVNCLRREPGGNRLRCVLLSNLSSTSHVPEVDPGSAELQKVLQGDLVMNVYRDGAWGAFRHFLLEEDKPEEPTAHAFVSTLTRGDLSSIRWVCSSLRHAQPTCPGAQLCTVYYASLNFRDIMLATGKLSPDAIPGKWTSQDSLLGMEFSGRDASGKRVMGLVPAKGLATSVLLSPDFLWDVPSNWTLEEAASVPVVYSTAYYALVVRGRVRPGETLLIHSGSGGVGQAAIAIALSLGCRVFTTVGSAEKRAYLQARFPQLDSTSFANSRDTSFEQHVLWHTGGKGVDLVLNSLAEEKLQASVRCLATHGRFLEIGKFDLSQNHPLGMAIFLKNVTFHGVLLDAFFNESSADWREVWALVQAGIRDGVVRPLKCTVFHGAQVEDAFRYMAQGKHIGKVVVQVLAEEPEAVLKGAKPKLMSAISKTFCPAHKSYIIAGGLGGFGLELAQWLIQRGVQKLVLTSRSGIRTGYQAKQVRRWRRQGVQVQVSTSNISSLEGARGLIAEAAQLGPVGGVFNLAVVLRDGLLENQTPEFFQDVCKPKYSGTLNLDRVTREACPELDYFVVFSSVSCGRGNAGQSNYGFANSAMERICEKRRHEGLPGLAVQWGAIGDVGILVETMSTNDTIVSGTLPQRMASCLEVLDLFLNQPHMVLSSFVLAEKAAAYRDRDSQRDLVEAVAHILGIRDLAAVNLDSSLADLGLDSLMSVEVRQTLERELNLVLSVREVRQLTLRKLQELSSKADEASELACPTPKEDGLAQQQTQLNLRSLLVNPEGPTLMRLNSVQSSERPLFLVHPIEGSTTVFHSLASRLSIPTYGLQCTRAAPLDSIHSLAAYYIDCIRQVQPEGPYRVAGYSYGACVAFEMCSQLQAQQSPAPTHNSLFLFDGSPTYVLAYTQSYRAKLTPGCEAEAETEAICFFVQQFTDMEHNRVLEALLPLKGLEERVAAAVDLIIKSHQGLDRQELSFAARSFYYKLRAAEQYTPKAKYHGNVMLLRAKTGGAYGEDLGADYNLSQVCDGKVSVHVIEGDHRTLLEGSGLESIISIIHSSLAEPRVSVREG

Consider `CCCCCCCc1ccc(O)cc1`, for which the compound was called inactive in experiment [1], in experiment [2], in experiment [3], in experiment [4], in [5] and in experiment [6]. In addition, the call in experiment [7], in [8], in experiment [9], in experiment [10], in experiment [11] and in experiment [12] was inactive. In addition, in experiment [13], the compound was classed as inactive.

For the compound `c1cc2c3c(cccc3c1)CC2`, the call in experiment [1], in experiment [14], in [3], in experiment [4], in experiment [5] and in [7] was inactive. The compound was called inactive in experiment [8], in experiment [9], in experiment [10], in [11], in experiment [12] and in [13]. Also, the figures for the AC50 in [2] and in experiment [6] were 0.387 µM (active) and 72.4 µM (active), respectively.

With `CCN(CC)c1ccccc1`, the call in experiment [1], in experiment [14], in experiment [2], in [3], in experiment [4] and in experiment [5] was inactive. Also, the compound was called inactive in [7], in experiment [8], in experiment [9], in experiment [10], in [11] and in experiment [12]. Besides, in experiment [13], the outcome was inactive. For the same compound, the AC50 in [6] is 50 µM (active).

Take `CCC1(c2ccccc2)C(=O)N=C(O)NC1=O` (stereo unspecified): the result in experiment [1], in [14], in [2], in experiment [3], in experiment [4] and in experiment [5] was inactive. Moreover, the call in experiment [7], in [8], in experiment [9], in experiment [10], in [11] and in [12] was inactive. In addition, the call in experiment [13] was inactive. The AC50 in experiment [6] was 64.3 µM (active).

`ClC(Cl)c1ccccc1`: the call in experiment [1], in experiment [14], in experiment [2], in [3], in [4] and in [5] was inactive. Further, the call in experiment [7], in experiment [8], in [9], in experiment [10], in experiment [11] and in experiment [12] was inactive. For the same compound, in experiment [13], the call was inactive. Further, the AC50 in [6] was 50 µM (active).

For the compound `CN(C)C(=O)Cl`, the outcome in experiment [1], in experiment [14], in experiment [2], in [3], in [4] and in [5] was inactive. The call in [7], in experiment [9], in experiment [10], in experiment [11], in experiment [12] and in experiment [13] was inactive. For the same compound, in experiment [6], the AC50 is 50 µM (active).

Regarding `Cc1ccc([N+](=O)[O-])cc1C`, the compound was classed as inactive in [1], in experiment [14], in experiment [2], in [3], in experiment [4] and in experiment [5]. The outcome in experiment [7], in [8], in [9], in [10], in experiment [11] and in [12] was inactive. In addition, the result in experiment [13] was inactive. The AC50 in [6] was 68.1 µM (active).

With `CCOP(=S)(OCC)SCSCC`, the compound was called inactive in experiment [1], in experiment [2], in experiment [3], in experiment [4], in experiment [5] and in [7]. The compound was called inactive in experiment [8], in experiment [9], in [10], in experiment [11], in experiment [12] and in [13]. In experiment [6], the AC50 was 66.7 µM (active).

For `ClC1=C(Cl)C2(Cl)C3C(Cl)C(Cl)CC3C1(Cl)C2(Cl)Cl` (stereo unspecified), the compound was called inactive in experiment [1], in experiment [15], in experiment [14], in [2], in experiment [3] and in experiment [4]. For the same compound, the compound was classed as inactive in experiment [5], in experiment [7], in experiment [8], in [9], in [10] and in experiment [12]. For the same compound, in experiment [13], the call was inactive. Moreover, the AC50 in experiment [6] is 33.4 µM (active); in experiment [11], 6.37 µM (active).

As for `O=P1(N(CCCl)CCCl)NCCCO1` (stereo unspecified), the result in experiment [1], in experiment [14], in [2], in experiment [3], in experiment [4] and in experiment [5] was inactive. Further, the compound was called inactive in experiment [7], in experiment [8], in experiment [9], in [10], in experiment [11] and in experiment [12]. In experiment [13], the compound was classed as inactive. Besides, the AC50 in experiment [6] was 50 µM (active).

For the compound `CC(Cc1ccc(OCC(=O)O)cc1)NCC(O)c1csc(C(F)(F)F)n1` (stereo unspecified), the call in [1], in experiment [14], in experiment [2], in experiment [3], in experiment [4] and in experiment [5] was inactive. The call in [7], in experiment [8], in experiment [9], in experiment [10], in experiment [11] and in [12] was inactive. Also, the compound was called inactive in experiment [13]. For the same compound, in [6], the AC50 is 0.0496 µM (active).

For `c1nc[nH]n1`, the compound was called inactive in experiment [1], in [2], in experiment [3], in experiment [4], in experiment [5] and in experiment [7]. Further, the compound was called inactive in experiment [8], in experiment [9], in experiment [10], in experiment [11], in experiment [12] and in experiment [13]. The figures for the AC50 in [14] and in [6] were 0.0353 µM (active) and 0.146 µM (active), respectively.
